Several values for one entry are separate records, joined by “and”; a condition that tells them apart may be missing. Equal entries are not always repeated. The campaign covered roughly 5,500 compounds. About 2,000 (36%) were called active. Not shown: some 18% with an inconclusive outcome. No stated cut-off is given here; in the data, active means normalized growth mostly below about 0.91 (no sharp cut-off); inconclusive means no clear call, values can overlap the other calls; inactive means mostly above about 0.92. Some of the results follow.
Assay: chemical genetic growth profiling, strain panel (AID 1159580);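 further: tested at 20 µM; growth read once vehicle control cultures reached saturation at 30 °C; 1 = growth at the plate median or of vehicle wells; lower values mean less growth of the strain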
Conditions: S. cerevisiae deletion strains, growth OD

Measured: normalized growth

CN(C)CCOC(=O)C(c1ccccc1)C1(O)CCCC1 (stereo not drawn)
inactive: locus YAL013W, strain DEP1, hits give low values 1.01 | locus YAL021C, strain ccr4, hits give low values 0.987 | locus YAL026C, strain drs2, hits give low values 1.03 | locus YAL030W, strain snc1, hits give low values 0.99 | locus YBL061C, strain skt5, hits give low values 0.995 | locus YBR009C, strain hhf1, hits give low values 1 | locus YBR021W, strain FUR4, hits give low values 0.991 | locus YBR023C, strain chs3, hits give low values 1 | locus YBR171W, strain sec66, hits give low values 0.97 | locus YBR229C, strain ROT2, hits give low values 0.998 | locus YBR231C, strain swc5, hits give low values 0.972 | locus YBR279W, strain paf1, hits give low values 0.992 | locus YCL011C, strain gbp2, hits give low values 1.01 | locus YCL016C, strain dcc1, hits give low values 1.03 | locus YCL029C, strain bik1, hits give low values 1.02 | locus YCL061C, strain MRC1, hits give low values 0.993 | locus YCL069W, strain vba3, hits give low values 0.991 | locus YCR088W, strain abp1, hits give low values 0.981 | locus YDL005C, strain med2, hits give low values 0.991 | locus YDL035C, strain GPR1, hits give low values 1.01 | locus YDL040C, strain nat1, hits give low values 0.974 | locus YDL074C, strain BRE1, hits give low values 1.02 | locus YDL101C, strain DUN1, hits give low values 0.998 | locus YDL185W, strain tfp1, hits give low values 1.01 | locus YDL192W, strain arf1, hits give low values 1.02 | locus YDR001C, strain nth1, hits give low values 0.963 | locus YDR069C, strain doa4, hits give low values 0.99 | locus YDR101C, strain arx1, hits give low values 1 | locus YDR137W, strain rgp1, hits give low values 1.04 | locus YDR150W, strain NUM1, hits give low values 0.998 | locus YDR159W, strain sac3, hits give low values 1.01 | locus YDR162C, strain NBP2, hits give low values 1.01 | locus YDR195W, strain ref2 0.925 | locus YDR297W, strain sur2, hits give low values 0.981 | locus YDR318W, strain mcm21, hits give low values 1.01 | locus YDR334W, strain swr1, hits give low values 0.984 | locus YDR335W, strain msn5, hits give low values 0.985 | locus YDR388W, hits give low values 1.01 | locus YDR392W, strain spt3, hits give low values 1.08 | locus YDR502C, strain sam2, hits give low values 1.02 | locus YEL003W, strain gim4, hits give low values 0.978 | locus YEL037C, strain rad23, hits give low values 0.984 | locus YEL061C, strain CIN8 (second series), hits give low values 0.984 | locus YEL061C, strain CIN8, hits give low values 1 | locus YER015W, strain faa2, hits give low values 0.999 | locus YER016W, strain bim1, hits give low values 1.01 | locus YER110C, hits give low values 1.02 | locus YER111C, strain swi4, hits give low values 0.971 | locus YER155C, strain BEM2 (second series), hits give low values 1 | locus YER155C, strain BEM2, hits give low values 0.996 | locus YER167W, strain BCK2, hits give low values 1 | locus YFR010W, strain ubp6, hits give low values 0.962 | locus YGL078C, strain dbp3, hits give low values 1.01 | locus YGL086W, strain mad1, hits give low values 1.02 | locus YGL167C, strain pmr1, hits give low values 0.974 | locus YGL173C, strain kem1, hits give low values 0.989 | locus YGL227W, strain vid30, hits give low values 0.988 | locus YGL240W, strain doc1, hits give low values 0.963 | locus YGL248W, strain PDE1, hits give low values 1.01 | locus YGL253W, strain hxk2, hits give low values 1 | locus YGR135W, strain pre9, hits give low values 1.03 | locus YGR252W, strain gcn5, hits give low values 0.964 | locus YHR013C, strain ard1, hits give low values 1.02 | locus YHR027C, strain rpn1, hits give low values 1.01 | locus YHR030C, strain SLT2, hits give low values 1 and 0.988 | locus YHR079C, strain IRE1 (second series), hits give low values 1.01 | locus YHR079C, strain IRE1, hits give low values 1 | locus YHR094C, strain hxt1, hits give low values 1.02 | locus YHR129C, strain ARP1, hits give low values 1 | locus YHR142W, strain chs7, hits give low values 0.985 | locus YHR200W, strain rpn10, hits give low values 1.02 | locus YIL066C, strain RNR3, hits give low values 1.01 | locus YIL073C, strain SPO22, hits give low values 1.02 | locus YIL125W, strain kgd1, hits give low values 1.01 | locus YIR030C, strain dcg1, hits give low values 1.03 | locus YJL092W, strain hpr5, hits give low values 0.981 | locus YJL095W, strain BCK1 (second series), hits give low values 0.996 | locus YJL095W, strain BCK1, hits give low values 1.02 and 0.991 | locus YJL115W, strain asf1, hits give low values 0.97 | locus YJL129C, strain trk1, hits give low values 0.96 | locus YJL134W, strain LCB3, hits give low values 1 | locus YJL154C, strain vps35, hits give low values 0.972 | locus YJL164C, strain tpk1, hits give low values 1.01 | locus YJL166W, strain qcr8, hits give low values 0.978 | locus YJL168C, strain set2, hits give low values 1.01 | locus YJL187C, strain SWE1 (second series), hits give low values 1.02 | locus YJR043C, strain POL32, hits give low values 1.01 | locus YJR066W, strain TOR1, hits give low values 0.995

— PubChem BioAssay AID1159580 (chemical genetic matrix, 2015)
